Paper PMC5540273 (PLoS ONE, 2017)

Key:
Settings in all cases: concentration: 1 μM, replicates: in singlicate; n = 1
IKK-alpha = test system: T1, IKK-alpha
T1 construct: gene CHUK

IKK-beta = test system: T2, IKK-beta
T2 construct: gene IKBKB

IKK-epsilon = test system: T3, IKK-epsilon
T3 construct: gene IKBKE

INSRR = test system: INSRR
INSR = test system: INSR
IRAK1 = test system: IRAK1
IRAK3 = test system: IRAK3
IRAK4 = test system: IRAK4
ITK = test system: ITK
[1] = test system: JAK1(JH1domain-catalytic)
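Further: KINOMEscan kinase panel screen.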

| SMILES | %Inh (IKK-alpha) | %Inh (IKK-beta) | %Inh (IKK-epsilon) | %Inh (INSRR) | %Inh (INSR) | %Inh (IRAK1) | %Inh (IRAK3) | %Inh (IRAK4) | %Inh (ITK) | %Inh [1] |
| --- | --- | --- | --- | --- | --- | --- | --- | --- | --- | --- |
| COc1cc(Nc2ccnc3cc(-c4ccncc4)ccc23)cc(OC)c1OC.Cl [GW494610] | 23% | 13% | 0% | 13% | 8% | 24% | 0% | 10% | 0% | 33% |
| COc1cccc2c(-c3ccncc3)c(-c3ccc(F)cc3)nn12 [GW468513] | 0% | 14% | 3% | 9% | 11% | 28% | 24% | 7% | 8% | 0% |
| O=C(O)C(F)(F)F.O=c1[nH]ccc2nc(N[C@@H]3CCNC3)nc(Nc3cc(Cl)cc(Cl)c3)c12 [GSK2188764] | 72% | 44% | 29% | 5% | 36% | 90.1% | 1% | 17% | 17% | 93.5% |
| COc1cccc(C2=C(Nc3cccc(O)c3)C(=O)NC2=O)c1 [SB-390771] | 2% | 18% | 40% | 0% | 3% | 29% | 9% | 38% | 10% | 9% |
| O=C(Nc1n[nH]c2cc(-c3cccs3)ccc12)C1CC1 [SB-731284] | 57% | 73% | 0% | 0% | 40% | 35% | 9% | 45% | 0% | 0% |
| CCOc1nccc(-c2c(-c3ccc(F)cc3)ncn2C2CCNCC2)n1 [SB-249175] | 0% | 0% | 6% | 4% | 10% | 45% | 11% | 6% | 0% | 29% |
| CN(c1ccc(NC(=O)N2CCN(CCCN3CCOCC3)CC2)cc1)c1ccnc(Nc2ccc(CS(C)(=O)=O)cc2)n1.Cl [GW830899] | 0% | 0% | 0% | 0% | 0% | 0% | 50% | 0% | 0% | 0% |
| O=C(Nc1n[nH]c2nc(-c3ccccc3O)ccc12)C1CC1 [SB-711880] | 0% | 0% | 10% | 0% | 0% | 0% | 2% | 0% | 46% | 36% |
| CN(c1ccc2c(c1)nc(NCc1ccccc1)n2C)c1ccnc(Nc2ccc(CS(C)(=O)=O)cc2)n1.Cl [GW811603] | 0% | 0% | 0% | 44% | 10% | 0% | 0% | 0% | 0% | 12% |
| Fc1cc(Cl)ccc1Nc1ccnc2cc(-c3ccc(CN4CCOCC4)o3)ccc12 [GW560109] | 43% | 37% | 0% | 5% | 0% | 33% | 27% | 31% | 1% | 0% |
| CC(C)c1nc(-c2ccc(F)c(NS(=O)(=O)c3c(F)cccc3F)c2)c(-c2ccnc(Nc3ccc(N4CCOCC4)nc3)n2)s1 [GSK1804250] | 0% | 0% | 23% | 2% | 11% | 0% | 3% | 0% | 9% | 17% |
| COc1cccc(NC(=O)NCCNc2ccnc(Nc3ccc(F)cc3)n2)c1 [GSK1379879] | 0% | 0% | 0% | 0% | 0% | 25% | 14% | 21% | 6% | 23% |
| COc1cc(Nc2nccc(N3CCC(NS(=O)(=O)c4ccc(NC(C)=O)cc4)CC3)n2)cc(OC)c1OC [GSK1379825] | 24% | 14% | 11% | 0% | 0% | 74% | 85% | 44% | 17% | 20% |
| Cc1cccc(Nc2nc(NCCN)ncc2C(N)=O)c1 [GSK1292139] | 28% | 16% | 0% | 0% | 22% | 61% | 0% | 60% | 8% | 27% |
| CC(=O)Nc1cn2nc(Oc3cccc(NC(=O)c4cccc(C(F)(F)F)c4)c3)ccc2n1 | 0% | 0% | 0% | 0% | 0% | 0% | 44% | 0% | 0% | 32% |
| CNc1nccc(-c2ccc3c(N)n[nH]c3c2)n1 [GSK2206003] | 90% | 81% | 17% | 0% | 11% | 49% | 49% | 0% | 24% | 0% |
| CSc1ccc(NC2=C(c3ccc(Cl)cc3)C(=O)NC2=O)cc1 [SB-317658] | 0% | 0% | 10% | 30% | 4% | 0% | 0% | 0% | 0% | 0% |

| SMILES | %Inh (IKK-alpha) | %Inh (IKK-beta) | %Inh (IKK-epsilon) | %Inh (INSRR) | %Inh (INSR) | %Inh (IRAK1) | %Inh (IRAK3) | %Inh (IRAK4) | %Inh (ITK) | %Inh [1] |
| --- | --- | --- | --- | --- | --- | --- | --- | --- | --- | --- |
| COc1cccc(CC(=O)N2CCc3cc(-c4cn(C)c5ncnc(N)c45)ccc32)c1 [GSK2608899] | 0% | 60% | 75% | 13% | 9% | 0% | 14% | 0% | 12% | 8% |
| Cn1cc(-c2ccc3c(c2)CCN3C(=O)Cc2cc(F)cc(C(F)(F)F)c2)c2c(N)ncnc21 [GSK2635225] | 0% | 0% | 75% | 0% | 31% | 8% | 0% | 0% | 5% | 9% |
| N#Cc1cnc2cc(-c3cnc(CNCCN4CCOCC4)s3)ccc2c1Nc1ccc(Oc2ccccc2)cc1 [GW664114] | 29% | 23% | 43% | 0% | 7% | 49% | 0% | 37% | 21% | 10% |
| O=C(Nc1c(F)cccc1F)c1cc(C(=O)c2ccccc2F)c[nH]1 [GSK1326180] | 0% | 0% | 0% | 5% | 17% | 0% | 7% | 0% | 0% | 3% |
| O=C(Nc1n[nH]c2nc(-c3ccccc3)ccc12)C1CC1 [SB-708999] | 94% | 66% | 37% | 0% | 0% | 24% | 10% | 14% | 4% | 0% |
| CCn1cnc2c(NCc3ccccc3)ncnc21 [SKF-96418] | 26% | 19% | 0% | 0% | 2% | 25% | 0% | 0% | 0% | 6% |
| CN(c1ccc(F)c(NC(=O)c2cccc(OC(C)(C)C#N)c2Cl)c1)c1ccc2nc(NC(=O)C3CC3)sc2n1 | 0% | 0% | 29% | 0% | 0% | 0% | 8% | 0% | 0% | 10% |
| Nc1cccc(-c2ccc3c(N)n[nH]c3c2)c1 [GSK2193613] | 0% | 0% | 11% | 0% | 0% | 10% | 0% | 0% | 10% | 0% |
| Cl.Cl.NCC(NC(=O)c1cc(-c2cccnc2)c(-c2ccnc3[nH]ccc23)s1)c1ccccc1 (stereo not drawn) [GSK1323434] | 14% | 54% | 21% | 0% | 0% | 76% | 1% | 8% | 10% | 15% |
| COC(=O)Nc1nc2ccc(Oc3ccc(CC(=O)Nc4cc(C(F)(F)F)ccc4F)cc3)cc2[nH]1 [GW680903] | 7% | 1% | 0% | 0% | 0% | 26% | 0% | 14% | 14% | 6% |
| Cc1ccc(Nc2ccnc(Nc3ccc(C)c(F)c3)n2)cc1O.Cl [GW582868] | 38% | 18% | 0% | 0% | 0% | 42% | 76% | 25% | 9% | 29% |
| CCNC(=O)/C=C/c1n[nH]c2cc(Sc3ccccc3C(=O)NC)ccc12 | 26% | 20% | 8% | 34% | 0% | 33% | 9% | 0% | 0% | 0% |
| COc1ccc(NC(=O)c2ccoc2)cc1-c1ccc(C(=O)NCC2CC2)cc1 [GW810437] | 0% | 0% | 0% | 0% | 10% | 6% | 0% | 0% | 4% | 0% |
| COc1ccc(C)c(Nc2ccnc(Nc3ccc(-c4cnc[nH]4)cc3)n2)c1.Cl [GW784041] | 0% | 0% | 0% | 0% | 0% | 0% | 35% | 0% | 18% | 100% |
| Cc1cc(-c2c(-c3ccc(F)cc3)ncn2CCCN2CCOCC2)nc(N)n1 [SB-222517] | 0% | 0% | 0% | 26% | 8% | 0% | 0% | 0% | 6% | 0% |
| CS(=O)(=O)c1cccc(CNc2nc(Nc3ccc4c(c3)CCC(=O)N4)ncc2C(F)(F)F)c1 | 0% | 0% | 48% | 20% | 16% | 0% | 22% | 0% | 0% | 50% |
